AMA1-RON2 inh – inhibitors of Plasmodium falciparum AMA1-RON2 interaction; AlphaScreen AMA1-biotinylated RON2 peptide binding; 0.2% of 360,000 active; Potency, µM (top dose mostly 58.2 µM), inactives show top-dose activity change, negative = inhibition, most hits filed as inhibitors;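 further: 0% = vehicle wells and -100% = peptide control; nearly all actives have a fitted effect of over 45% in size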
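AMA1 (3D7) with his tag at 25 nM final met compounds first, then biotinylated RON2 peptide at 25 nM; detection used donor plus acceptor beads, 10 µg/mL apiece, read by AlphaScreen after 30 min at room temperature.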
NS1 inh – inhibitors of influenza NS1 protein function; AID 2326; 0.4% of 270,000 active; Potency, µM (titrated, usually from 46.1 µM), for inactives: at the top dose activity, positive = more growth; calls by dose curve; further: actives are rising curves; nearly all actives have a fitted effect of over 50% in size
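In this qHTS, NS1 from influenza A is expressed in budding yeast, where it slows growth. Cells are switched from glucose to 2% galactose medium (pH 6.0, -URA), treated with compound, and growth recovery is read at OD600.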
SARS PLP yeast – inhibitors of SARS-CoV papain-like protease in yeast; S. cerevisiae expressing SARS-CoV PLpro, growth rescue; Potency, µM (highest dose often 32.9 µM), without a hit: at the top dose activity, positive = growth rescue, most hits filed as activators; 0.19% of 330,000 active; AID 485353; calls by dose curve; further: 0% is about no effect; nearly all actives have a fitted effect of over 55% in size
Pf growth 48h – P. falciparum growth inhibition at 48 hours (one generation). P. falciparum luciferase growth in erythrocytes, 48 h. Potency, µM (top dose mostly 28.7 µM), without a hit: top-dose activity change, negative = inhibition, hits mostly inhibitors. 5.9% of 310,000 active. AID 504832; further: on the % scale 0 is the no-effect control and ±100 the full control effect
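Read-out is firefly luciferase luminescence from an integrated reporter in P. falciparum, so falling signal marks reduced parasite growth. Infected erythrocytes were at 2% hematocrit and 0.1% parasitemia (final) in Albumax-supplemented RPMI 1640.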
Pf growth 96h – P. falciparum growth inhibition at 96 hours. Potency, µM (doses to about 28.7 µM), for inactives: at the highest dose activity change, negative = inhibition, hits mostly inhibitors. P. falciparum luciferase reporter growth, 96 h. 6.9% of 320,000 active; further: on the % scale 0 is the no-effect control and ±100 the full control effect
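Erythrocytes infected with luciferase-expressing P. falciparum were dispensed at 2% hematocrit and 0.05% parasitemia (final), then incubated with compounds 96 hours at 37 C in 5% CO2. Luminescence after detection reagent addition reported growth.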
HCV inh – blocks hepatitis C virus. Huh7.5.1 HCVcc-Cre infection, luciferase reporter, 44 h. Potency, µM (titrated, usually from 41.8 µM), inactives show top-dose activity change, negative = inhibition, usual class: inhibitors. 3.4% of 340,000 active. AID 651820; further: on the % scale 0 is the no-effect control and ±100 the full control effect
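Reporter virus HCVcc-Cre (~0.5 moi) infects cells exposed to compound; seeding density 1,000 cells/well with 4 h settling beforehand. Luminescence, 15 sec read, taken 44 h post-infection following a 15 min RT substrate incubation.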
* hit, by the source's call; ? = inconclusive; · = no result given; [ ] = dose if it differs, or a comment. Compounds with a hit are over-represented: about 12% of the library has one in this group of screens. Unless noted, the call rests on the fitted dose curve; in most records, active means well fitted curve in the direction sought with a large enough effect; inconclusive means small, poorly fitted or top-dose-only effect, or another doubt; inactive means no such curve, though single readings can be large; an effect the other way counts as inactive or inconclusive. Potency means the concentration at half of the fitted maximal effect.

SMILES	AMA1-RON2 inh	NS1 inh	SARS PLP yeast	Pf growth 48h	Pf growth 96h	HCV inh
CN1CCN(c2nc(-c3ccccc3O)nc3ccccc23)CC1	4.3%	-3.8%	-0.7%	?	?	?
COCCNC(=S)N/N=C(\C)c1ccccc1O	64.0%	-2.2%	8.7%	2.94µM*	?	?
CCCCCC(O)(c1ccccc1)C(CN1CCOCC1)c1ccccc1 (stereo not given)	-11.9%	-1.5%	-5.0%	2.62µM*	0.0%	?
Cc1ccc2nc(-c3cccc(SC4CCCCC4)c3)c(NC3CCCCC3)n2c1	-0.4%	·	8.0%	·	·	17.1%
Cc1cc(C)cc(N=Cc2[nH]c3ccc(Br)c(Cl)c3c2O)c1	3.1%[2.32 µM]	2.6%	?	1.47µM*	?	3.4%
N/C(Cc1ccc(Cl)cc1)=N\OC(=O)c1cccc2ccccc12	11.7%	-195.8%	-57.6%	?	?	7.08µM*
CN(C(=O)Nc1ccc(F)cc1)[C@H]1C[C@H]2c3[nH]c4ccccc4c3CCN2C(=O)[C@H]1CO	-4.1%	·	·	·	·	·
O=C(Nc1cccc(F)c1)C1CCCN(S(=O)(=O)c2cnc[nH]2)C1 (stereo not given)	-5.8%	7.0%	-0.9%	16.3%	9.28µM*	18.8%
CC1Nc2ncnc(N3CCc4ccccc4C3)c2N(Cc2ccc(Br)cc2)C1=O (stereo not given)	11.1%	·	0.1%	2.08µM*	6.57µM*	?
Cn1nnnc1Sc1ncnc2scc(-c3ccc([N+](=O)[O-])cc3)c12	·	·	-6.8%	13.1µM*	3.7µM*	·
CCCCCCN1Cc2ccccc2C1	-2.1%	9.0%	-0.6%	33.7%	8.3%	9.3%
Cc1ccc(-c2nc3ccc(C)cn3c2Cc2ccccn2)cc1	17.4%	·	·	·	·	·
O=C(Cn1cc(C(F)(F)F)ccc1=O)NC1CCCC1	-6.1%	·	-2.0%	-4.4%	-2.7%	-11.6%
C/C(=N\NC(=O)c1ccc(O)cc1)c1ccc2c(c1)Nc1ccccc1S2	-29.8%	-2.1%	-17.6%	?	?	10µM*
CCn1ncc([N+](=O)[O-])c1C(=O)Nc1ccc(C(=O)N2CCCCC2)cc1	18.5%	4.1%	-3.7%	-0.7%	-27.1%	-2.3%
N#Cc1ccc2c(c1)C[C@]1(c3ccsc3)Oc3c(c(=O)oc4ccc(F)cc34)C2O1	·	14.8%	-18.5%[6.58 µM]	1.51µM*	73.3%[5.75 µM]	·
Cc1cc(C)cc(OCC(=O)N/N=C/c2ccc([N+](=O)[O-])o2)c1	6.2%	·	1.3%	9.28µM*	31.2%	11.2µM*
COc1ccc(Cl)cc1NC(=O)CN(C)C(C)C(=O)NCC1CCCCC1 (stereo not given)	15.5%	5.5%	0.8%	-18.2%	?	-23.7%
CCOC(=O)C1(CCOc2ccccc2)CCN(Cc2ccc(O)cc2)CC1	-3.7%	0.5%	-4.2%	13.1µM*	0.5%	?
COc1cc(OC)c2c(-c3ccccc3)cc(=O)oc2c1C(CC(=O)N1CCCC1)c1ccc2c(c1)OCO2 (stereo not given)	-17.1%	-14.4%	-3.6%	9.28µM*	?	?
NCCCC[C@H]1CN=C(N)N1CCc1cccc2ccccc12	7.6%	·	·	·	·	3.6%
CN(Cc1ccccc1)C(=O)NC1CCCCC1	-6.9%	-2.4%	0.6%	1.6%	?	-10.0%
Cc1cc(C)n(-c2ccc(C(=O)Nc3ccc(C)c(S(=O)(=O)N(C)C)c3)cc2)n1	13.0%	10.3%	-3.4%	?	11.7µM*	10µM*
Cc1cccc2nc(-c3ccccc3)nc(N[C@@H](CO)c3ccccc3)c12	-14.1%	·	-80.6%	13.1µM*	13.1µM*	?
CC1=Nc2cc(C(=O)N3CCCCC3)ccc2Sc2ccc(C)cc21	-7.2%	0.5%	2.8%	9.28µM*	32.3%	-1.5%
CCC1=Nc2cc(C(=O)N3CCC4(CC3)OCCO4)ccc2Sc2ccc(C)cc21	-4.1%	-27.2%	-1.6%	10.4µM*	-25.7%	-1.0%
CCOc1ccccc1CN1CCNC(=O)C1CC(=O)N(C)C1CCOCC1 (stereo not given)	7.0%	-0.2%	-2.2%	?	9.9%	16.9%
